Each structure is given as a SMILES string. The whole screen tested about 39,000 compounds, of which about 3,300 (8.5%) were called active. Shown is part of a subset that was picked to be rich in actives.

In this assay the test system is HepG2. The assay can be described thus: cytotoxicity call (relative viability < 0.9). To be noted: 10 µM.
As to `COc1ccc(S(=O)(=O)Nc2ccc3c(c2)C(=O)N([C@@H](C)CO)C[C@H](C)[C@@H](CN(C)Cc2ccc(C(F)(F)F)cc2)OCCCC[C@H](C)O3)cc1`, the cytotoxicity call is “inactive”.
On to `CNc1[nH]cnc(=S)c1N`, for which the cytotoxicity call was “inactive”.
For `CC(C)NC(=O)N(C)C[C@H]1OCCCC[C@H](C)Oc2ccc(NC(=O)Nc3ccc(C(F)(F)F)cc3)cc2C(=O)N([C@H](C)CO)C[C@@H]1C`, the cytotoxicity call is “inactive”.
Consider `CCCN(C)C[C@H]1OCCCC[C@H](C)Oc2ccc(NC(=O)Nc3ccc(C(F)(F)F)cc3)cc2C(=O)N([C@@H](C)CO)C[C@H]1C`, for which the cytotoxicity call is “active”.
On to `C[C@H]1CCCCO[C@H](CN(C)C(=O)C2CCCCC2)[C@@H](C)CN([C@@H](C)CO)C(=O)c2cc(NC(=O)Nc3ccc(C(F)(F)F)cc3)ccc2O1`, for which the cytotoxicity call was “inactive”.
The same measure for `C[C@@H]1CCCCO[C@@H](CN(C)Cc2ccc(Cl)c(Cl)c2)[C@@H](C)CN([C@H](C)CO)C(=O)c2cc(NC(=O)C3CCCCC3)ccc2O1`: “active”; for `NC(=O)c1ccc[n+](CC(=O)N2CCCCC2)c1`: “inactive”; for `C[C@H](CO)N1C[C@H](C)[C@@H](CN(C)Cc2ccc(C(F)(F)F)cc2)Oc2ccc(NC(=O)Nc3cccc4ccccc34)cc2C1=O`: “inactive”.
The same measure for `C[C@H](CO)N1C[C@H](C)[C@@H](CN(C)Cc2ccc(Cl)c(Cl)c2)Oc2ccc(NS(=O)(=O)c3ccccc3)cc2C1=O`: “inactive”; for `CCS(=O)(=O)N1CC[C@]2(CC1)CN([C@H](CO)c1c2c2ccc(cc2n1C)OC)C(=O)c1cccc(c1)F`: “inactive”.
Consider `C[C@@H]1CN([C@@H](C)CO)C(=O)c2cc(NS(=O)(=O)c3ccc(F)cc3)ccc2O[C@@H]1CN(C)Cc1ccc(Cl)c(Cl)c1`, for which the cytotoxicity call is “inactive”.
Consider `C[C@H](CO)N1C[C@H](C)[C@H](CN(C)Cc2ccccc2)OCCCC[C@H](C)Oc2ccc(NC(=O)Nc3ccccc3)cc2C1=O`, for which the cytotoxicity call was “inactive”.
As to `COc1ccc2c3c([nH]c2c1)[C@@H](CO)N(C[C@]13CCN(CC1)CC1CCCCC1)C(=O)Nc1c(noc1C)C`, the cytotoxicity call is “inactive”.
As for `CC(=O)Nc1nonc1N1CCCC1=O`, the cytotoxicity call was “inactive”.
Regarding `C[C@@H]1CN([C@H](C)CO)C(=O)c2cc(C#Cc3ccccc3)cnc2O[C@H]1CN(C)C(=O)CCN1CCCCC1`, the cytotoxicity call is “inactive”.
For `CN1CCN(C(=O)C[C@@H]2CC[C@H]3[C@@H](COC[C@@H](O)CN3S(=O)(=O)c3cccc(Cl)c3)O2)CC1` the value was “inactive”; for `CCOC(=O)C1=NNC[C@@H]1C(=O)OCC`, “inactive”; for `C[C@@H]1CN([C@H](C)CO)C(=O)Cc2cc(NC(=O)Cc3cn(C)c4ccccc34)ccc2O[C@@H]1CN(C)Cc1ccc(Oc2ccccc2)cc1`, “active”.
The same measure for `CCOC(=O)C(=O)N(C)CC(OC)OC`: “inactive”; for `CC1=C(CCC(=O)O)c2cc3[nH]c(cc4nc(cc5[nH]c(cc1n2)c(C)c5C(C)O)C(C)=C4C(C)O)c(C)c3CCC(=O)O` (stereo not given): “active”.
As for `C[C@@H]1CN([C@H](C)CO)C(=O)c2cc(Br)cnc2O[C@H]1CN(C)C(=O)Nc1ccc(F)cc1`, the cytotoxicity call was “inactive”.
Consider `COc1ccc(S(=O)(=O)Nc2ccc3c(c2)CC(=O)N([C@@H](C)CO)C[C@@H](C)[C@@H](CN(C)Cc2ccc(C(=O)O)cc2)O3)cc1`, for which the cytotoxicity call was “inactive”.
For the molecule `C[C@H](CO)N1C[C@H](C)[C@@H](CN(C)C(=O)c2cnccn2)Oc2cc(C#CCC3CCCC3)ccc2S1(=O)=O`, the cytotoxicity call is “active”.
Consider `CN1CCN(C(=O)C[C@H]2CC[C@H]3[C@@H](COC[C@H](O)CN3C(=O)C3CC3)O2)CC1`, for which the cytotoxicity call is “inactive”.
In the case of `C#Cc1cnc(OC)cn1`, the cytotoxicity call is “inactive”.

The values are drawn from the antibiotic and cytotoxicity screens of Wong et al. (2023).
